Experimental data from publication PMC4336329 (PLoS ONE, 2015).
In all, about 310,000 compounds went through this assay and about 14,000 (4.5%) showed an effect of 50% or more. Effects have a minus sign here. What follows is part of a selection rich in strong results, with near analogues and random picks from the rest.
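Also: peak tail current of the secondary pulse compared with the same well before compound.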

Each compound was assayed against human ether-à-go-go-related gene (hERG) potassium channel (human, UniProt Q12809) (assay: primary screen, population patch clamp on CHO cells stably expressing hERG; higher = less effect of the substance).
Chain of human ether-à-go-go-related gene (hERG) potassium channel (Q12809 whole entry, looked up): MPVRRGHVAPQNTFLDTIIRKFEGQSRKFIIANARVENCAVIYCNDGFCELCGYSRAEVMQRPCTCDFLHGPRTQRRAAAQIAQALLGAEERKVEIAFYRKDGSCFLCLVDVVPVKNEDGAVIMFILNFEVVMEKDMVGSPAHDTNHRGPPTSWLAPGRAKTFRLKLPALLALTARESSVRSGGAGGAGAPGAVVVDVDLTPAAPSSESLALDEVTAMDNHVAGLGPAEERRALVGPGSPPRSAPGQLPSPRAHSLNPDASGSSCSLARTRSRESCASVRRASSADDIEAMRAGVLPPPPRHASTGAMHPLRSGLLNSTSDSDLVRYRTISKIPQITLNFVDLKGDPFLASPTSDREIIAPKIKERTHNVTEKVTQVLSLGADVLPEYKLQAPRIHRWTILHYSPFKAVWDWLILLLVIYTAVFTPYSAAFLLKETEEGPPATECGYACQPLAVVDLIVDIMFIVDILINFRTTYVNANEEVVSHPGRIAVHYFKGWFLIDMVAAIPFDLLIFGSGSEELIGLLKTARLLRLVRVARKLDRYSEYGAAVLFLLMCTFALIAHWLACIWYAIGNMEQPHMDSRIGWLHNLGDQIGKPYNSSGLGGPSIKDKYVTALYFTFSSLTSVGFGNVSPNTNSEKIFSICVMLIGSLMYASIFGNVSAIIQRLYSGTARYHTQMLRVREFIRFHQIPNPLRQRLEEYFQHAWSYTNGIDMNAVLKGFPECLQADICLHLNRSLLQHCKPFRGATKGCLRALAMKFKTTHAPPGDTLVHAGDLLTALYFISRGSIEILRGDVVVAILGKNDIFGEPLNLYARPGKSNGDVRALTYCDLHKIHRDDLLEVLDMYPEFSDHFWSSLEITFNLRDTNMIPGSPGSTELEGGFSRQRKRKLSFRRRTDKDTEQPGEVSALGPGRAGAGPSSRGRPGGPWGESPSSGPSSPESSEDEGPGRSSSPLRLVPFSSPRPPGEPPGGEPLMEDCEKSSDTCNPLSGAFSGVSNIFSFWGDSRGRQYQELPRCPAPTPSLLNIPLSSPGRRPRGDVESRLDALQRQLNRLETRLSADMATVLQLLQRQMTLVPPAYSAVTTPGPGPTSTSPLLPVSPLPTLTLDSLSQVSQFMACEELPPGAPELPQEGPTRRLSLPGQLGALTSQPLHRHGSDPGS
For `Cc1ccccc1CNC(=O)C1CCC(=O)N(Cc2cccc(F)c2)C1` (stereo not drawn), the “hERG current change (%, negative = inhibition) at 10uM” value was -8.38%. With `CCN(Cc1cccc(OC)c1)CC1CCCN(CCc2cccc(OC)c2)C1` (stereo not drawn) the “hERG current change (%, negative = inhibition) at 10uM” value was -47.3%. With `O=C(c1cc(COc2ccc(F)cc2Cl)on1)N1CCSCC1` the “hERG current change (%, negative = inhibition) at 10uM” value was -4.58%. With `CCOC(=O)N1CCN(c2nc(-c3ccccc3)c3ccccc3n2)CC1` the “hERG current change (%, negative = inhibition) at 10uM” value was 5.1%. `O=[N+]([O-])c1ccc(Sc2cccc3cccnc23)c([N+](=O)[O-])c1` was tested, and the “hERG current change (%, negative = inhibition) at 10uM” value was 16.6%. With `COc1ccc(OCc2cc(C(=O)N3CCC(OC)CC3)no2)c2ccccc12` the “hERG current change (%, negative = inhibition) at 10uM” value was 14.4%. In the case of `COc1ccc(/C=N/NC(=O)CCC(=O)Nc2ccc(F)cc2)c(OC)c1`, the “hERG current change (%, negative = inhibition) at 10uM” value is reported as 14.9%. In the case of `CCOC(=O)C1(Cc2ccc(OC)cc2)CCN(C(=O)CCn2cccn2)CC1`, the “hERG current change (%, negative = inhibition) at 10uM” value is reported as -7.25%. For `COc1ccc2c(c1)c(C(=O)N1CCN(C)CC1)c(C)n2-c1ccccc1`, the “hERG current change (%, negative = inhibition) at 10uM” value was -44%. `CNC(=O)COC(=O)c1cc(NC(=O)c2ccco2)c(OC)c(OC)c1` was tested, and the “hERG current change (%, negative = inhibition) at 10uM” value was 2.4%. For `O=C(CN1CCN(C(C(=O)Nc2ccc(F)cc2)c2ccccc2)CC1)NC1CC1` (stereo not drawn), the “hERG current change (%, negative = inhibition) at 10uM” value was -27.8%. For `CC(C)(C)OC(=O)N1CCC(Cc2cc(-c3ccccc3)no2)(C(=O)O)CC1`, the “hERG current change (%, negative = inhibition) at 10uM” value was 12.1%. With `CC1CCCN(CCCNC(=O)c2coc3nc4ccccc4nc23)C1` (stereo not drawn) the “hERG current change (%, negative = inhibition) at 10uM” value was -5.67%. In the case of `COc1ccc2c(C)nc(Nc3nc(C)cc(C)n3)nc2c1`, the “hERG current change (%, negative = inhibition) at 10uM” value is reported as 5.64%. For `COc1ccccc1-c1coc2cc(O)cc(O)c2c1=O`, the “hERG current change (%, negative = inhibition) at 10uM” value was 9.89%. For `CCOC(=O)N1CCN(C(=O)CSc2ccc3nnc(-c4ccccn4)n3n2)CC1`, the “hERG current change (%, negative = inhibition) at 10uM” value was -36%. For `CCOCCCNCc1cccc(OCc2ccc(F)cc2)c1`, the “hERG current change (%, negative = inhibition) at 10uM” value was -50.1%. For `CC1=NN(C(=O)Cc2ccc([N+](=O)[O-])cc2)C(O)(C(F)(F)C(F)(F)F)C1` (stereo not drawn), the “hERG current change (%, negative = inhibition) at 10uM” value was -12.4%. With `O=C(Nc1nc2ccccc2s1)C1CCN(C(=O)c2ccco2)CC1` the “hERG current change (%, negative = inhibition) at 10uM” value was -41.9%. `O=C(COc1ccc(C(=O)c2ccc(F)cc2)cc1)NCc1ccc(F)cc1` was tested, and the “hERG current change (%, negative = inhibition) at 10uM” value was 4.49%. In the case of `CCCc1nc(SCc2ccccn2)c2c(=O)n(C)c(=O)n(C)c2n1`, the “hERG current change (%, negative = inhibition) at 10uM” value is reported as -59.1%. In the case of `CC(C)Cn1c(N)c(C(=O)COC(=O)CCc2nc3ccccc3c(=O)[nH]2)c(=O)n(C)c1=O`, the “hERG current change (%, negative = inhibition) at 10uM” value is reported as -36%. With `CCN(CC)CCn1c2c(c(SCC(=O)Nc3cccc4ccccc34)nc1=O)CCC2` the “hERG current change (%, negative = inhibition) at 10uM” value was -62.7%. For `CSc1nsc(SCC(=O)Nc2nc3ccccc3s2)n1`, the “hERG current change (%, negative = inhibition) at 10uM” value was 9.66%. For `Cc1ccc(C2(c3noc(CN4CCOCC4)n3)CCCC2)cc1`, the “hERG current change (%, negative = inhibition) at 10uM” value was 17.3%. In the case of `Cc1cc2ccc3ccccc3c2cc1CN(C)C.Cl`, the “hERG current change (%, negative = inhibition) at 10uM” value is reported as -51.9%. In the case of `COCCN1Cc2cccc(C(=O)Nc3ccc(S(=O)(=O)N4CCCCC4)cc3)c2C1=O`, the “hERG current change (%, negative = inhibition) at 10uM” value is reported as -4.49%. In the case of `COc1cc(CNC(C)C23CC4CC(CC(C4)C2)C3)ccc1OCC(=O)NC(C)(C)C.Cl` (stereo not drawn), the “hERG current change (%, negative = inhibition) at 10uM” value is reported as -4.99%. For `COc1ccc(C(CNC(=O)c2[nH]c(C)c(C(C)=O)c2C)N2CCOCC2)cc1` (stereo not drawn), the “hERG current change (%, negative = inhibition) at 10uM” value was -4.61%. `Cc1cc(C)cc(OCC(=O)OCC(=O)NCc2ccco2)c1` was tested, and the “hERG current change (%, negative = inhibition) at 10uM” value was 4.8%. For `Cc1ccc(-c2nc(Nc3cccc(O)c3)c3ccccc3n2)cc1`, the “hERG current change (%, negative = inhibition) at 10uM” value was 11.9%. For `Cc1cc(N2CCN(C)CC2)nc2ccc(NC(=O)c3cccnc3Cl)cc12`, the “hERG current change (%, negative = inhibition) at 10uM” value was -2.54%. For `C=CCn1c(SCC(=O)Nc2sccc2C(N)=O)nc2sc(CC)cc2c1=O`, the “hERG current change (%, negative = inhibition) at 10uM” value was -1.95%. In the case of `COc1cc(CN(C)Cc2cccc3ccccc23)cc([N+](=O)[O-])c1O`, the “hERG current change (%, negative = inhibition) at 10uM” value is reported as 11.9%. For `CN1CCN(CC#CCOc2ccc(Cl)cc2)CC1.O=C(O)C(=O)O`, the “hERG current change (%, negative = inhibition) at 10uM” value was -0.0359%. `O=C(CSCc1ccc([N+](=O)[O-])cc1)NC1CC1` was tested, and the “hERG current change (%, negative = inhibition) at 10uM” value was -29.7%. With `Cc1ccc(-n2cc(CN3CCN(Cc4nccn4C)CC3)c(-c3cccc(C)c3)n2)cc1` the “hERG current change (%, negative = inhibition) at 10uM” value was -62.7%. In the case of `CCOc1ccc(N(C(=O)c2ccc(S(=O)(=O)N3CCCC3)cc2)C2C=CS(=O)(=O)C2)cc1` (stereo not drawn), the “hERG current change (%, negative = inhibition) at 10uM” value is reported as -51.9%. With `CCCc1[nH]n(-c2nc3ccccc3s2)c(=O)c1C=NCCCOC` the “hERG current change (%, negative = inhibition) at 10uM” value was -57.2%. For `O=C(COc1ncnc2sccc12)N1CCc2ccccc2C1`, the “hERG current change (%, negative = inhibition) at 10uM” value was 0.518%. For `Cc1c(CC(=O)NCCCO)c(=O)oc2cc3c(cc12)CCC(C)(C)O3`, the “hERG current change (%, negative = inhibition) at 10uM” value was 17.6%. For `O=C(Nc1ccccc1-c1nc2ccccc2[nH]c1=O)c1cccs1`, the “hERG current change (%, negative = inhibition) at 10uM” value was 2.16%. In the case of `COC(=O)c1ccc(-c2c(-c3ccccc3)ncc3cc(F)ccc23)cc1`, the “hERG current change (%, negative = inhibition) at 10uM” value is reported as 7.97%. For `C=CCn1c(N)c(C(=O)NCc2cccnc2)sc1=S`, the “hERG current change (%, negative = inhibition) at 10uM” value was -35.1%. In the case of `CC(C)CN1CCN(Cc2cccn2-c2ccccn2)CC1CCO` (stereo not drawn), the “hERG current change (%, negative = inhibition) at 10uM” value is reported as -55.9%. With `Cc1ccc(F)cc1CNC(=O)C1CCC(=O)N(CCCN2CCCC2=O)C1` (stereo not drawn) the “hERG current change (%, negative = inhibition) at 10uM” value was 14.6%. With `Cc1cc([N+](=O)[O-])nn1CC(=O)NCc1ccccc1` the “hERG current change (%, negative = inhibition) at 10uM” value was 24.2%. With `CCOc1cc(NS(C)(=O)=O)c(OCC)cc1NC(=O)c1cccs1` the “hERG current change (%, negative = inhibition) at 10uM” value was -15.8%. `Cc1cc(OCc2cc(C(=O)N(C)CCCN3CCOCC3)no2)cc(C)c1Cl` was tested, and the “hERG current change (%, negative = inhibition) at 10uM” value was -58%. `CCc1nn(CC(=O)NCCC2=CCCCC2)c(=O)c2cc3cc(F)ccc3n12` was tested, and the “hERG current change (%, negative = inhibition) at 10uM” value was 15.7%. For `O=C(c1cc(-c2ccncc2)nc2ccc(Br)cc12)N1CCN(Cc2ccc3c(c2)OCO3)CC1`, the “hERG current change (%, negative = inhibition) at 10uM” value was -56.5%. For `CC1CN(c2nc3ccccn3c(=O)c2/C=C(\C#N)C(N)=O)CC(C)O1` (stereo not drawn), the “hERG current change (%, negative = inhibition) at 10uM” value was 21.1%. For `Cc1cc(O)c(C2=Nc3ccccc3SC(c3ccc(Cl)cc3)C2)c(=O)o1` (stereo not drawn), the “hERG current change (%, negative = inhibition) at 10uM” value was 19.4%. With `COc1ccc(C2NC(=O)C(C#N)=C(S)N2c2ccc(C)cc2)cc1OC` (stereo not drawn) the “hERG current change (%, negative = inhibition) at 10uM” value was 18.2%. With `COc1cccc(NC(=O)c2ccc(NCCCN3CCC(C)CC3)c([N+](=O)[O-])c2)c1` the “hERG current change (%, negative = inhibition) at 10uM” value was -56.2%. For `Cc1c(Cl)cccc1NC(=S)NCc1ccco1`, the “hERG current change (%, negative = inhibition) at 10uM” value was 4.12%. In the case of `O=C(CCC1CCCCC1)NNC(=O)c1cnccn1`, the “hERG current change (%, negative = inhibition) at 10uM” value is reported as -4.92%.
